Reference: PubChem BioAssay (NCATS)
Where “and” joins values, the source holds several entries; their conditions need not be identical. Equal entries are not always repeated. Results filed as inconclusive are left out. Calls of active or inactive are those of the source. The call rests on the fitted dose curve; in most records, active means well fitted cell-killing curve with a large enough effect; inconclusive means small, poorly fitted or top-dose-only effect, or effect the other way; inactive means no such curve, though single readings can be large or run the other way.

Assay: Viability qHTS for spleen associated tyrosine kinase inhibitor (SYKi) drug resistant MV4-11 cells (AID 1963824); further: nearly all actives have a fitted effect of over 35% in size
Details: SYKi-resistant MV4-11 viability, CellTiter-Glo, 72 h; series mostly up to 45 µM; viability, % of control: at the top concentration
How it was run: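 SYK inhibitor-resistant MV4-11 AML cells, 500 per well, added to predispensed compounds and incubated 72 hr at 37 C, 5% CO2. Viability measured by CellTiter-Glo luminescence after 10 min at room temperature.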
Potency means the concentration at half of the fitted maximal effect.

SMILES | Potency | viability, % of control
CN(Cc1ccccc1)C(=O)c1ccc(S(=O)(=O)Nc2ccccc2)cc1 | 14.8 µM (active) | 
OCC(O)CCO/N=C1/C(c2c(O)[nH]c3ccccc23)=Nc2ccccc21 (centres undefined) | 0.0517 µM (active) | 
O=S(=O)(c1ccccc1)N(CC(F)(F)F)c1ccc(C(O)(C(F)(F)F)C(F)(F)F)cc1 | 8.2 µM (active) | 
c1ccc(-c2cnc(Nc3ccc(OCCN4CCCC4)cc3)s2)cc1 | 0.0206 µM (active) | 
CC1=CC(=O)[C@@]2(C(C)C)C[C@@H]12 | 13 µM (active) | 
C#Cc1cccc(Nc2ncnc3cc(OC)c(OC)cc23)c1 | 1.64 µM (active) | 
O=C1c2ccc(Nc3ccc(F)cc3F)cc2CCc2ccc(OCC(O)CO)cc21 (centres undefined) | 9.2 µM (active) | 
COc1c(C(C)C)c(O)c(O)c2c1C(OC)[C@H]1OC(=O)[C@@]23CCCC(C)(C)[C@H]13 (some centres undefined) | 14.3 µM (active) | 
OC[C@@]1(O)CO[C@H](OC[C@H]2O[C@@H](OC(CCCCc3ccc(O)cc3)CCc3ccc(O)cc3)[C@H](O)[C@@H](O)[C@@H]2O)[C@@H]1O (some centres undefined) |  | 96.1% [at 17.3 µM] (inactive)
C=C1CCCC2(C)CCC(C(C)(C)OC3OC(C)C(O)C(O)C3OC(=O)/C(C)=C\C)CC12 (centres undefined) | 8.93 µM (active) | 
CCOC(=O)Nc1nc2ccccc2[nH]1 | 10.3 µM (active) | 
Cn1nccc1-c1ccccc1Oc1ccc(S(=O)(=O)Nc2nccs2)cc1C#N | 13 µM (active) | 
CC(=O)NC(C)c1cnc(-c2cnc(Oc3ccc(OC(C)C)cc3)s2)s1 (centres undefined) | 10.3 µM (active) | 
COC(=O)C1=CO[C@@H](O[C@@H]2O[C@H](CO)[C@@H](O)[C@H](O)[C@H]2O)/C(=C\CO)[C@@H]1CC(=O)OCCc1ccc(O)cc1 |  | 102% [at 17.3 µM] (inactive)
O=C(O)c1ccc2c3c1cccc3c(=O)n1c3ccccc3nc21 |  | 79.9% (inactive)
C=C(C)C1Cc2cc(C(=O)OC3OC(CO)C(O)C(O)C3O)ccc2O1 (centres undefined) |  | 77.5% (inactive)
C=C1CC2C(C)(CCC(=O)O)C(C(C)(C)O)CCC2(C)C2C(=O)OC(C)(C(=O)OC)C(=O)C12C (centres undefined) |  | 77.9% [at 17.3 µM] (inactive)
Cc1ccccc1C(=O)Nc1ccc(C(=O)N2CCC[C@@H](O)c3cc(Cl)ccc32)c(C)c1 | 20.6 µM (active) | 
CC(=O)NC(CCC(=O)O)C(=O)NCCc1ccc(O)cc1 (centres undefined) |  | 85% (inactive)
CCN[C@@H]1C[C@H](N)[C@@H](O[C@H]2OC(CN)=CC[C@H]2N)[C@H](O)[C@H]1O[C@H]1OC[C@](C)(O)[C@H](NC)[C@H]1O |  | 96.6% [at 17.3 µM] (inactive)
Cc1ccc(S(=O)(=O)Nc2ccccc2N2CCCCC2)s1 | 18.4 µM (active) | 
CCc1cc2c(cc1CC)CC(NCC(O)c1ccc(O)c3[nH]c(=O)ccc13)C2 (centres undefined) | 13 µM (active) | 
CCc1cnn2c(NCc3ccc[n+]([O-])c3)cc(N3CCCCC3CCO)nc12 (centres undefined) | 0.0065 µM (active) | 
CNC(=O)c1ccccc1Sc1ccc2c(/C=C/c3ccccn3)n[nH]c2c1 | 8.41 µM (active) and 1.3 µM (active) and 3.32 µM (active) | 
C=C(C)C(=O)OC1C(OC(C)=O)/C(C=O)=C\CC/C(CO)=C/C2OC(=O)C(=C)C21 (centres undefined) | 2 µM (active) | 
C/C=C(\C)C(=O)O[C@H]1C=CC(=O)O[C@H]1/C=C/[C@@H](O)[C@H](C)O | 3.66 µM (active) | 
C=C1C(OC2OC(CO)C(O)C(O)C2O)CC2C(C)(C)C(O)CCC2(C)C1CC/C(C)=C\COC(=O)CC(=O)O (centres undefined) | 5.44 µM (active) | 
CC1CCC2(NC1)OC1CC3C4CC=C5CC(O[C@@H]6O[C@H](CO)[C@@H](O[C@@H]7O[C@@H](C)[C@H](O)[C@@H](O)[C@H]7O)[C@H](O)[C@H]6O[C@@H]6O[C@@H](C)[C@H](O)[C@@H](O)[C@H]6O)CCC5(C)C4CCC3(C)C1C2C (some centres undefined) | 5.51 µM (active) | 
CC1(C)O[C@H]2CC(=O)OC[C@@]23C1=C(O)C(=O)[C@]1(C)C3CC[C@@]2(C)[C@H](c3ccoc3)OC(=O)[C@H]3O[C@]321 (some centres undefined) |  | 83.8% [at 17.3 µM] (inactive)
